Hit rate of the full screen: of about 2,200 compounds, about 1,400 (64%) were called active. So high a share suggests a set chosen from earlier hits. A selection follows. Values without a mark were called inactive.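 Rule for the calls: active = luminescence in either replicate above plate mean of wells with a partly effective reference agonist dose plus 3 SD; inactive = the rest.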

A short description of the assay: isoproterenol-driven CRE-luciferase response modulation in HEK293 cells, confirmation, counter-screen for D1 allosteric modulator project, cell-based, secondary assay 2, luminescence (AID 647).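 Note: isoproterenol raises cAMP through native beta-adrenoceptor Gs so signal bypasses D1; raw luminescence counts from the Envision reader with one value per duplicate well.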 As to conditions: isoproterenol EC30 counter-screen, at 10 µM, active compounds read high. On the technique in general: A counterscreen serves to expose hits that act by an unwanted route or on another target.
With `Cc1ccc(C2CC(c3cccc(Br)c3)n3nc(N)nc3N2)cc1` (configuration not stated), the luminescence was 3660 (active).

Take `COc1ncnc2sc3c(c12)CCCC3`: the luminescence was 2970.

In the case of `COc1ccc(NC(=O)C2CCCN(S(=O)(=O)c3cccc4cccnc34)C2)cc1OC` (configuration not stated), the luminescence was 3940 (active).

On to `O=C(C1CCC1)N1CCc2cc(S(=O)(=O)NCc3cccnc3)ccc21`, for which the luminescence is 3060.

As to `FC(F)(F)c1cc(-c2ccco2)nc(N2CCOCC2)n1`, the luminescence was 4220 (active).

`COc1ccc(CCN(C)C(=O)C2CCCN(Cc3ccc(OC)c(OC)c3)C2)cc1OC` (configuration not stated): the luminescence is 2610.

For `CCC(=O)NC(=Nc1nc2ccccc2s1)NC(=O)CC`, the luminescence is 3180.

On to `Cn1c(=O)c2[nH]c(NCC3CCCO3)nc2n(-c2ccccc2)c1=O` (configuration not stated), for which the luminescence is 2780.

For `c1ccc2c(NCC3CCCO3)nc(-c3ccncc3)nc2c1` (configuration not stated), the luminescence is 3220 (active).

`O=C(NCc1ccccn1)c1ccc2nc(-c3ccco3)c(-c3ccco3)nc2c1`: the luminescence is 2550.

Turning to `CN1CCN(CC(O)COCc2ccc3c(c2)OCO3)CC1` (configuration not stated), the luminescence is 5380.

With `COc1cc(-c2nn3c(-c4cccc(C)c4)nnc3s2)cc(OC)c1OC`, the luminescence is 4430 (active).

Take `N#Cc1nc(Cc2ccccc2)oc1NCCc1ccccc1`: the luminescence was 4280 (active).

For `CCOC(=O)c1cc2n(c1C)-c1ccccc1C2=O`, the luminescence was 3830 (active).

Turning to `O=S(=O)(c1cccs1)N1CCc2ccccc2C1`, the luminescence was 3530 (active).

For `CC(C)C1C2=C(CC(C)(C)CC2=O)ON1c1ccccc1` (configuration not stated), the luminescence is 3320.

As to `COc1ccc(S(=O)(=O)Nc2ccc(S(=O)(=O)N3CCCCC3)cc2)cc1OC`, the luminescence is 3220 (active).

As for `COc1ncnc2c1N=C1CC(C)(C)CC(N)=C1S2`, the luminescence is 2960.

As for `CC(C)n1c(C(O)c2ccccc2)nc2ccccc21` (configuration not stated), the luminescence was 2350.

Take `CCOc1ccc2[nH]c(=O)c(C(c3nnnn3CCOC)N3CCOCC3)cc2c1` (configuration not stated): the luminescence was 2250.

Regarding `COc1nc(NCc2ccc(Cl)cc2)nc(OC)n1`, the luminescence is 2930.

For `CCCc1nc(N)nc2c1C(=O)CC(C)(C)C2`, the luminescence is 4320 (active).

Take `CC(=O)OC(C)C[N+](C)(C)C` (configuration not stated): the luminescence is 2500.

With `COC(=O)Nc1ncc(CN2C(=O)c3ccccc3C2=O)s1`, the luminescence was 2570.

On to `c1ccc(-c2nnc3n2NC(c2ccc4c(c2)OCO4)S3)cc1` (configuration not stated), for which the luminescence was 3680 (active).

On to `CC1CCN(c2oc(-c3ccccc3F)nc2C#N)CC1`, for which the luminescence was 3380 (active).

In the case of `Cc1cc(C(F)(F)F)nn1-c1nc(-c2ccco2)cc(C(F)(F)F)n1`, the luminescence was 3340 (active).

For `CCCn1c(=O)c2[nH]c(C3CCCC3)nc2n(CCC)c1=O`, the luminescence was 3630 (active).

Regarding `CCOc1ccc(-c2nnn(CC(=O)N3CCN(c4ccc(OC)cc4)CC3)n2)cc1OCC`, the luminescence was 3110 (active).

Consider `CCn1nc(C(=O)OCC(=O)N2c3ccccc3CC2C)c2ccccc2c1=O` (configuration not stated), for which the luminescence is 2840.

In the case of `COc1ccc(CCNC(=O)CCn2c(=O)oc3ccccc32)cc1OC`, the luminescence was 3400 (active).

`CCCn1c(=NC(C)=O)c(C(=O)OCC)cc2c(=O)n3ccccc3nc21`: the luminescence is 2650.

As to `Oc1ccc(-c2csc(Nc3cccnc3)n2)cc1`, the luminescence is 3250 (active).

`CCOC(=O)/C=c1\s/c(=C\c2ccccc2OC)c(=O)n1CC(=O)N1CCOCC1`: the luminescence was 3580 (active).

Consider `CCOc1cc(C(=O)N2CCc3cc(OC)c(OC)cc3C2)ccc1OC(F)F`, for which the luminescence is 11500 (active).

In the case of `O=C(CSc1nnc2scc(-c3ccc(F)cc3)n12)NCc1ccco1`, the luminescence is 2580.

On to `COc1cc(NC(=O)N2CCOCC2)cc(OC)c1`, for which the luminescence is 2540.

As to `Nc1ccc(S(=O)(=O)NC(=O)c2ccccc2)cc1`, the luminescence was 2950.

For `C#CCNc1nc(C(C)C)nc2c1nnn2Cc1ccccc1F`, the luminescence was 3140 (active).

Regarding `C=CCn1cnc2scc(-c3ccccc3)c2c1=O`, the luminescence is 3500 (active).

Consider `CCOc1cccc(-n2nnnc2-c2ccc(OC)cc2)c1`, for which the luminescence is 4040 (active).

With `N#CCCN1CCN(S(=O)(=O)c2ccc(S(=O)(=O)NC3CCCCC3)cc2)CC1`, the luminescence was 2440.

Regarding `CC(=O)c1ccc(Oc2cc(C)nc(-n3nc(C)cc3C)n2)cc1`, the luminescence was 6880 (active).

With `CC1(C)Cc2ccccc2-c2nc(CN3CCOCC3)[nH]c(=O)c21`, the luminescence is 3540 (active).

`COc1ccc(-c2n[nH]c(C)c2-c2ccc(OC)c(OC)c2)c(O)c1`: the luminescence was 3290 (active).

As for `CCCCSc1nc2c(c(=O)n1CC)SC(C)C2` (configuration not stated), the luminescence is 2820.

In the case of `CC(C)c1cc(C(=O)O)on1`, the luminescence was 2070.

Turning to `COc1ccc(-n2c(Cc3cccn3C)nnc2SCC(=O)Nc2cc(C)cc(C)c2)cc1`, the luminescence is 2370.

In the case of `C/C(Cl)=C\Cn1c(Nc2cccc(C)c2)nc2c1c(=O)n(C)c(=O)n2C`, the luminescence is 3460 (active).

`CCNc1nc(NCC)nc(N(C)n2cnnc2)n1`: the luminescence was 3650 (active).

On to `CCOC(=O)c1c(NC(=O)CSc2nnc(CN3CCOCC3)n2C)sc2c1CCCC2`, for which the luminescence is 2880.

With `Cc1ccc(-c2nn(-c3ccccc3)cc2CN(Cc2ccccc2)C(=O)CCC(=O)O)o1`, the luminescence was 4080 (active).

With `CC1Oc2ccccc2N(Cc2cccnc2)C1=O` (configuration not stated), the luminescence was 2840 (active).

Regarding `Cc1nn(-c2ccccc2)c2c1C(=O)NC(=O)C(C)(C)C2`, the luminescence was 3700 (active).

Regarding `N#Cc1c(N)sc2c1CCN(C(=O)OCc1ccccc1)C2`, the luminescence was 5320 (active).

`CCc1ccc2oc(=O)cc(CN3CCCCC3C)c2c1` (configuration not stated): the luminescence is 3040 (active).

On to `Cc1cc(C)c2c(n1)nn1c(-n3ccnc3)cc(C)nc21`, for which the luminescence is 3020 (active).

In the case of `CCSc1ncnc2c(C#N)c3n(c12)CCCCC3`, the luminescence was 6230 (active).

Take `COc1ccc(S(=O)(=O)N(C)CC(=O)Nc2ccc3c(c2)OCCO3)cc1OC`: the luminescence was 3480 (active).

As for `COc1ccc(-c2nnc(SCC(=O)NC3CCCCC3)o2)cc1OC`, the luminescence is 3200 (active).

For `CCc1cc(=O)oc2cc(OCC(=O)N3CCCc4ccccc43)ccc12`, the luminescence is 4550 (active).

For `CCn1ncc(C2=NOC(C(=O)Nc3ccccc3C(=O)OC)C2)c1C` (configuration not stated), the luminescence is 5220 (active).

Regarding `COC(=O)C1=C(C)NC2=C(C(=O)c3ccccc32)C1c1ccc(-c2ccc(C(=O)O)cc2)o1` (configuration not stated), the luminescence was 2560.

Consider `C=CCSc1nc2c(c(=O)[nH]1)C(C(C)C)C(C#N)=C(N)O2` (configuration not stated), for which the luminescence is 5180 (active).

For `COC(=O)C(C)C1Sc2ccccc2NC1=O` (configuration not stated), the luminescence is 3160.

As for `O/N=C(\c1ccc2c(c1)OCCO2)C1CCCCC1`, the luminescence is 2880 (active).

For the compound `N#CCSc1nc2ccccc2c(=O)n1-c1ccccc1`, the luminescence was 4560 (active).

`CCOc1ccc(Cn2c(SCCCCC#N)nc3c2c(=O)n(C)c(=O)n3C)cc1OCC`: the luminescence is 5750 (active).

Regarding `CCOC(=O)c1c(NC(=O)CSc2nnc(Cc3csc(N)n3)n2C)sc(C)c1C`, the luminescence is 2440.

Turning to `CCCSc1nc2c(c(=O)[nH]c(=O)n2C)n1CCc1ccccc1`, the luminescence is 6090 (active).

Consider `c1coc(-c2nc3nc4ccccc4n3nc2-c2ccco2)c1`, for which the luminescence was 4380 (active).

With `COc1ccc(-c2nnco2)cc1OC`, the luminescence was 3030 (active).

As to `N#Cc1nc(N)nc(N(c2ccccc2)c2ccccc2)n1`, the luminescence was 2880.

As to `CCSc1nc(C)nc2c1oc1ccccc12`, the luminescence was 3530 (active).

Regarding `CCCc1nc(-c2ccccc2O)n(-c2ccccc2)n1`, the luminescence was 3160 (active).

Consider `COc1ccc(CCNc2ncnc3nc[nH]c23)cc1OC`, for which the luminescence is 3430 (active).

Turning to `O=c1cc(-c2ccccc2)nc(N2CCCCC2)[nH]1`, the luminescence is 3010.

With `CCOC(=O)c1cc(C)sc1NC(=O)C1CCC1`, the luminescence was 4600 (active).

As to `CCn1cc(C(=O)NCC2COc3ccccc3O2)c2cc(OC)c(OC)cc2c1=O` (configuration not stated), the luminescence is 2910.

`COC(=O)c1ccccc1NC(=O)C1CCN(S(=O)(=O)c2cc(OC)ccc2OC)CC1`: the luminescence is 3570 (active).

For `c1ccc(COc2nsnc2N2CCOCC2)cc1`, the luminescence was 4500.

On to `COc1ccc(CCNC(=O)c2cc3sccc3n2C)cc1OC`, for which the luminescence was 3110.

On to `COc1ccc(Nc2oc(-c3ccccc3Cl)nc2C#N)cc1`, for which the luminescence is 3960 (active).

In the case of `CN(C)c1nc(N)nc(CSc2nnnn2-c2cccc3ccccc23)n1`, the luminescence is 3420 (active).

Turning to `Cn1c(/C(C#N)=C2/CCCCCN2)nc2ccccc21`, the luminescence was 3990 (active).

Take `COc1ccc(-c2cc(C(F)(F)F)nc(S(C)(=O)=O)n2)cc1OC`: the luminescence was 4780 (active).

Turning to `COc1ccc(-c2nnn(Cc3nc(N)nc(N4CCCCC4)n3)n2)cc1`, the luminescence is 3650 (active).

Turning to `CCOc1ccc(Nc2oc(Cc3ccccc3)nc2C#N)cc1`, the luminescence was 5850 (active).

As for `COc1ccc(Nc2cc(C)nc(-n3nc(C)cc3C)n2)cc1`, the luminescence is 3540 (active).

In the case of `C/C(=C\C(=O)c1ccccc1)Nc1cccc(O)c1`, the luminescence was 2540.

In the case of `Cn1c(=O)c2cn(-c3cccc4ccccc34)cc2n(C)c1=O`, the luminescence is 3300 (active).

As for `CCOc1ccc2c(c1)cc(CN(C(=O)CC)C1CCCCC1)c1nnnn12`, the luminescence is 3880 (active).

As to `COC(=O)[C@H](C(C)C)n1c(C)c(C(C)=O)c(C(C)=O)c1C`, the luminescence is 2600.

Regarding `O=C(c1ccco1)N1CCN=C1SCc1cccc(Cl)c1`, the luminescence is 3200 (active).

Consider `CCCCNc1nc2ccccc2nc1NS(=O)(=O)c1cccs1`, for which the luminescence was 3780 (active).

Take `CCOc1cc(-c2noc(CCC(=O)N3CCOCC3)n2)ccc1OC`: the luminescence was 2630.

Take `O=C(NCc1ccco1)c1cnn2c(C(F)(F)F)cc(-c3ccco3)nc12`: the luminescence is 3240.

Consider `Cc1ccc(S(=O)(=O)c2c(N)n(C)c3nc4ccccc4nc23)cc1`, for which the luminescence was 3490 (active).

As for `CC1CCN(c2nc3c(c(=O)[nH]c(=O)n3C)n2CCCc2ccccc2)CC1`, the luminescence was 5160 (active).

Consider `CC(=O)Nc1cccc(Oc2cc(C#N)c(C#N)cc2N2CCOCC2)c1`, for which the luminescence is 4140 (active).

`COc1ccc(-c2nn3c(-c4ccccc4)nnc3s2)cc1OC`: the luminescence was 8440 (active).

As to `CCCS(=O)(=O)N1CCC(C(=O)NCCc2ccc(OC)c(OC)c2)CC1`, the luminescence was 2720.

With `CCn1c(=N)c(S(=O)(=O)c2ccc(F)cc2)cc2c(=O)n3ccccc3nc21`, the luminescence is 5680 (active).

Take `CCOc1ccccc1C1CC(c2ccccc2)Nc2nc(N)nn21` (configuration not stated): the luminescence was 3190.

For the compound `CCCN1Cc2cccc(C(=O)NCc3ccccc3)c2C1=O`, the luminescence is 3680 (active).

For the compound `Cc1ccc(C2CC(c3cccc(C)c3)n3nc(N)nc3N2)cc1` (configuration not stated), the luminescence was 2800.

As to `CCCCc1c(O)nc2n(c1=O)CCS2`, the luminescence was 2460.

The values are drawn from PubChem BioAssay AID647 (Vanderbilt High Throughput Screening Facility, 2007).
